Pf Dd2 growth = qHTS Primary assay for Inhibitors of Plasmodium falciparum Dd2 growth in vitro; Potency, µM (top dose mostly 28.9 µM), without a hit: at the top dose activity, negative = inhibition, most hits filed as inhibitors; 120,000 tested, 4.3% active; P. falciparum Dd2 growth, SYBR Green, 72 h; active = well fitted inhibition curve with a large enough effect;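 note: plate controls were DMSO vehicle for no effect and reference drug for full effect; nearly all actives have a fitted effect of over 65% in size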
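Readout: SYBR Green fluorescence, 485 nm excitation, 535 nm emission, after ~16 h lysis at 37C. Before that, Dd2-infected red cells (2.5% hematocrit) grew 72 h with compound, 29 uM top final concentration.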
* = called active by the depositor; i = inactive; [ ] = dose if it differs, or a comment. This is one part of a sample in which hits are shown more often than they occur. Potency is the fitted concentration of half-maximal effect.

SMILES	Pf Dd2 growth
CCCN(CCC)CCCNC(=O)C1CCN(c2nc3ccc(CC)cc3s2)CC1	7.1µM*
Cc1oc(-c2ccccc2F)nc1CSCC(=O)N1CCN(c2ccccc2)CC1	-15%
COc1ccc(CNC(=O)CCc2nnc3n(C)c(=O)c4sccc4n23)cc1	3%
Cc1nc2ccc(C(=O)Nc3ccc4c(c3)C(=O)N3CCC[C@H]3C(=O)N4)cc2s1	-14%
O=C(NCc1cccnc1)c1nc(-c2ccc(Cl)nc2)c2ccccn12	58%
COc1ncccc1-c1nc(-c2c(C)noc2C)cc2c1cc(C)n2CCN(C)C	i
Cc1c(CCNC(=O)c2ccc(Br)o2)sc2nc(-c3ccc(Cl)cc3)nn12	-16%
CN(C)[S+](=O)([O-])c1ccc2c(c1)OCCN(Cc1cccs1)C2	i
CC(C)CN1C(=O)c2ccccc2C(C(=O)Nc2ccc(C(N)=O)cc2)C12CCCCC2 (stereo not drawn)	13µM*
O=C(c1cnccn1)N1CCCC1c1nc(C2CCOCC2)no1 (stereo not drawn)	-17%
Cc1nc(-c2ccc(F)cc2)n(CC(=O)Nc2ccc(F)cc2)c(=O)c1CCO	i
CC(C)CCNC(=O)c1ccc2c(c1)N(C)C(=O)c1ccccc1S2	i
COc1cc(C2c3c(-c4ccccc4O)n[nH]c3C(=O)N2Cc2ccco2)ccc1OCC(C)C (stereo not drawn)	2.2µM*
Cc1ccc(OC2(C(=O)N[C@H]3CCc4ccccc43)CCNCC2)cc1	7.9µM*
COc1ccc(CN2CC3(CCN(C(=O)Cc4cccc(F)c4)CC3)C2=O)cc1	-29%
CN(C)c1ccc(NC(=O)CN2CCN(CC(=O)Nc3ccc(Br)cc3)CC2)cc1	-17%
CCc1ccccc1Nc1nn2c(=O)c3ccc(C(=O)NC4CCCCC4)cc3nc2s1	-20%
COc1ccc(NC(=O)N[C@H]2CO[C@H]3[C@@H]2OC[C@@H]3n2cc(CN(C)Cc3ccccc3)nn2)cc1	1%
COc1ccccc1CN1C[C@@H]2C(=O)N(Cc3ccc4c(c3)OCO4)C(=O)[C@@H]2C1	12%
O=C(COc1cccc(-c2nnc3n2CCCC3)c1)N1CCN(c2ccccc2F)CC1	5µM*
CC(C)(C)C1CCC2(CC1)NC(=O)N(CC(=O)Nc1ccccc1C(F)(F)F)C2=O (stereo not drawn)	10%
O=c1[nH]c(C2CCN(CC3CCCC3)CC2)nc2ccc(F)cc12	-6%
O=[S+]1([O-])NCC2(CCN(Cc3ccccn3)C2)Nc2ccccc21 (stereo not drawn)	i
COc1ccc(C(=O)N[C@@H]2CN(Cc3cccnc3)C[C@H]2CN(C)C)cc1OC	25%
CN(C)C(=O)CCC(=O)N1CC[C@@](C)(O)[C@@H](Cc2ccccc2)C1	17%
SMILES	Pf Dd2 growth
CC(C)NC(=O)C1CCN(C(=O)c2cc3sccc3n2Cc2ccc(Cl)cc2)CC1	11µM*
O=C(c1ccoc1)N1CCCCCC1c1nc(-c2cccnc2)no1 (stereo not drawn)	-2%
COc1cc2c(cc1OC)C(COc1ccc(C(C)C)cc1)N(C(=O)COc1ccccc1)CC2 (stereo not drawn)	11µM*
COc1ccccc1N1CCN(c2ncc3c(n2)CCN(Cc2ccc(C)s2)C3)CC1	-8%
COc1ccc(CCNC(=O)CCCn2c(=O)c3ccccc3n(CC(=O)Nc3cccc(C)c3)c2=O)cc1OC	10µM*
COc1ccc(CN2CCC3(CC(c4cccc(C(F)(F)F)c4)=NO3)C2)cc1 (stereo not drawn)	4%
COc1cccc(CN2Cc3nc(-c4cccc(O)c4)ccc3OCC2=O)c1	i
Cc1ccc(C)c(N2CCN(C(=O)c3cc(C)nc4c3c(C)nn4-c3ccccc3)CC2)c1	8.9µM*
O=C(Nc1ccc(Oc2ccccc2)cc1)O[C@@H]1CO[C@H]2[C@@H]1OC[C@@H]2NC(=O)c1ccc(C(F)(F)F)cc1	i
COc1ncccc1CNC[C@H]1O[C@@H]2C[C@@H](CC(=O)N3CCOCC3)O[C@@H]2[C@@H]1O	2%[44.1 µM]
CCN(CC1CCN(CCc2ccccc2C)CC1)C(=O)c1csc(C)n1	-28%
Cc1cc2cc(C(=O)N3CCC4(CC3)C(=O)N(C)c3ccccc34)ccc2o1	-22%
Cc1ccc(-c2nnc(Nc3ccccc3O)c3ccccc23)cc1	-24%
O=C(NCC1CC1)c1cccc(OC2CN(Cc3cccc(F)c3)C2)c1	i
CCOCCCNC(=O)NC(CCC(C)C)c1c(-n2cccc2)sc2c1CCN(C)C2 (stereo not drawn)	-13%
COc1ccc2c(CNCc3cccs3)c(C(=O)O)n(Cc3ccc(C)cc3)c2c1	-6%
O=C(C1CCC1)N1CCCc2cc(S(=O)(=O)N3CCN(c4ccccc4)CC3)ccc21	-11%
CCOc1ccc(C(=O)N2CCC[C@H]2c2nc(-c3ccc(OC)c(OC)c3)no2)cc1	i
CSCC(=O)N[C@H]1CCN2C(=O)c3cc(-c4cccc(C)c4C)ccc3NC(=O)[C@H]12	i
COc1cccc(CNC(=O)c2ccc3c(c2)N(C)C2CCCCN2C3=O)c1OC (stereo not drawn)	i
Cc1ccc(NC(=O)NCCc2c(C)nn(C)c2C)c(Cl)c1	34%
O=c1c(S(=O)(=O)c2ccccc2)cn(Cc2ccccc2)c2cc(N3CCOCC3)c(F)cc12	8.9µM*
CC(C)c1nnsc1CN1CCCn2nc(C(O)C3CCC3)cc2C1 (stereo not drawn)	-2%
Cc1cccc(CNc2ccc3nnc(C)n3n2)c1	i
CN1C[C@@H](NC(=O)c2cccnc2)C[C@H]1c1nc(-c2cccnc2)no1	2%[44.1 µM]
SMILES	Pf Dd2 growth
CC(=O)N1CCOc2ccc(CCC(=O)NCCc3ccccn3)cc2C1	12%
CN1c2cc(C(=O)Nc3ccc(F)cc3)ccc2C(=O)N2CCCCCC21 (stereo not drawn)	i
CSCCCNC(=O)c1c(C)noc1-c1ccco1	2%
Nc1ncc(S(=O)(=O)N2CCN(c3ccccc3)CC2)cn1	63%
CCc1cccc(C)c1NC(=O)CSc1nc2c(c(=O)[nH]1)CCC2	44%
CCn1c2c(c(=O)n3ncc(C(=O)Nc4ccc(F)cc4Cl)c13)CN(Cc1ccc(OC)cc1)CC2	11µM*
CC(C)CCNC(=O)c1cnc2n1CCN(Cc1ccncc1Cl)CC2	i
CC(C)c1ccc(NC(=O)N2CCN(c3ccc(Cl)c(Cl)c3)CC2)cc1	4%
Cc1ccc(OCCn2cc(C(=O)c3cccs3)c3ccccc32)cc1	4µM*
O=C(CSc1nc2c(oc3ccccc32)c(=O)n1-c1ccccc1F)Nc1ccccc1	-12%
O=C(NC(=O)c1ccccc1)Nc1ccc(-c2cc(C(F)(F)F)nn2-c2ccccc2)cc1	i
COc1ccc(C(=O)N[C@@H]2C=C[C@@H](c3c(C)nn(-c4ccc(C)c(Cl)c4)c3C)C2)cc1	4.5µM*
Cc1cccc(C)c1NC(=O)Nc1csc2c1CCCC2	-16%
COCCN1C(=O)c2ccccc2C(C(=O)NC2CCCCC2)C12CCCC2 (stereo not drawn)	-1%
COc1ccc(C(=O)N2CCOC3(CCN(C(C)=O)CC3)C2)cc1	-13%

Screening results from PubChem.
